Assays:
JNK2 = system: T1, JNK2
T1 construct: gene MAPK9

JNK3 = system: T2, JNK3
T2 construct: gene MAPK10

[1] = system: JAK1(JH2domain-pseudokinase)
[2] = system: JAK2(JH1domain-catalytic)
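Note: kd values determined as follow-up on hits from a single-replicate KINOMEscan panel screen.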

COc1cc2nccc(Nc3ccc(OCc4ccc(NC(C)=O)cc4)cc3)c2cc1OC.Cl [GW440135]
Kd (FLT4): 480 nM
Kd (KIT): 7.4 nM

Cc1cccc(-c2cc(-c3c[nH]nc3-c3ccccn3)ccn2)c1 [GW679395]
Kd (GAK): 130 nM

OCCCNc1nccc(-c2c(-c3cccc(C(F)(F)F)c3)nn3cc(C(F)(F)F)ccc23)n1 [GW630813]
Kd (GRK1): > 10000 nM

CN1C(=O)C(Nc2cc(Cl)c(O)c(Cl)c2)=C(c2ccc(Cl)cc2)C1=O [SB-404321]
Kd (GRK4): > 10000 nM

CCn1c(-c2ccoc2)nc2cnccc21 [SB-733887]
Kd (GRK7): > 10000 nM
Kd (INSR): > 10000 nM

Nc1n[nH]c2nnc(-c3ccccc3)c(-c3ccccc3)c12 [GW554060]
Kd (HIPK2): 410 nM

Cn1c(=O)c(F)c(Nc2ccc(I)cc2F)c2c(=O)n(OC[C@H](O)CO)cnc21
Kd (HIPK4): > 10000 nM

COc1cc2ncn(-c3cc(OCc4ccncc4)c(C(N)=O)s3)c2cc1OC [GSK336313]
Kd (INSRR): > 10000 nM

Nc1nc(-c2ccccc2F)c(-c2ccnc3ccccc23)s1 [GW560459]
Kd (INSR): > 10000 nM
Kd (JNK2): 1200 nM
Kd (JNK3): 610 nM

Fc1cccc(CSc2nnc(-c3ccc4c(c3)CCO4)o2)c1
Kd (IRAK4): > 10000 nM

Cc1cc(Nc2nc(-c3cccc(C)n3)nc3ccccc23)ccn1 [GW872411]
Kd [1]: 410 nM

Nc1nc(N)c2nc(-c3ccccc3)[nH]c2n1 [SKF-12778]
Kd [1]: 150 nM

O=c1cc(N2CCOCC2)nc2n(Cc3ccc(F)c(Cl)c3)ccn12 [GSK2297099]
Kd [2]: > 10000 nM

COc1cc(Nc2nccc(N3CCC(NC(=O)C4COc5ccccc5O4)C3)n2)cc(OC)c1OC (stereo not drawn) [GSK1379761]
Kd [2]: 47 nM

— article PMC5540273 (PLoS ONE, 2017)
